In PubChem BioAssay AID1440 (NMMLSC, 2008):
Hit rate of the full screen: of about 220,000 compounds, fewer than 10 were called active. Another 92% or so got no clear call; they are omitted. No rule for the calls is given here. A selection follows.

The molecules below were run against Guanine nucleotide-binding protein G(o) subunit alpha (Homo sapiens) + Regulator of G-protein signaling 19 (Homo sapiens) (UniProt P09471+P49795) (assay: regulators of RGS19 binding to Galphao, biochemical, multiplexed bead flow cytometry (AID 1440;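 also: fluorescent Galpha o activated by aluminum fluoride binding bead-coupled RGS19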)). Details: at 10 µM.
Guanine nucleotide-binding protein G(o) subunit alpha (Homo sapiens) + Regulator of G-protein signaling 19 (Homo sapiens), sequence (P09471 whole entry, looked up): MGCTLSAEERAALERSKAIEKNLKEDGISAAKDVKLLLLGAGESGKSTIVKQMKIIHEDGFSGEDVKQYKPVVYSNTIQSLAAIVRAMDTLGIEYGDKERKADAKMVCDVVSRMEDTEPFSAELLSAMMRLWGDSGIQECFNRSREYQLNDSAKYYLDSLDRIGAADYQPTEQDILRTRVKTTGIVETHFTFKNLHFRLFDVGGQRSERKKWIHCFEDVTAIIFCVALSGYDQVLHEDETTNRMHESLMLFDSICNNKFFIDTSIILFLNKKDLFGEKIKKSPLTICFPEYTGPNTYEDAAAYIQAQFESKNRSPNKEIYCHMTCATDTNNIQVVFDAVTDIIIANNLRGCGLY
Guanine nucleotide-binding protein G(o) subunit alpha (Homo sapiens) + Regulator of G-protein signaling 19 (Homo sapiens), sequence (P49795 whole entry, looked up): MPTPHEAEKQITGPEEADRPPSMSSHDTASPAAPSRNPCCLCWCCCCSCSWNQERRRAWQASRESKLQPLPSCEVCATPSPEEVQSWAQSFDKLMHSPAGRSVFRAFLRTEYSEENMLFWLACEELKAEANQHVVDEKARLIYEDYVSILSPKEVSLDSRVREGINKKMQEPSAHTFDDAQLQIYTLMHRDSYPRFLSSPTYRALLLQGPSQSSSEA

SMILES | binding response (% of control) [%]
O=C(c1cnccn1)N(Cc1cccs1)C1(C(=O)NC2CCCCC2)CCCCC1 | -941
COc1ccc(Br)cc1-c1noc(-c2ccncc2)n1 | 92.5
Cc1ccc(C(=O)NC(=S)N2CCN(C)CC2)cc1 | 97.8
CC(=O)c1nc2ccccc2n1S(=O)(=O)c1ccc(C)cc1 | 97.2
Clc1ccc(/C=N/N2CCN(Cc3ccccc3Cl)CC2)cc1 | 100
COc1ccc(N2CCN(C(=O)CSc3nnnn3-c3ccc4c(c3)OCCO4)CC2)cc1 | 94.7
COc1ccc(N(C(=O)Cn2nnc3ccccc32)C(C(=O)NCc2ccco2)c2cccnc2)cc1 (centres undefined) | 110
CC(C)(C)OC(=O)N1CCOCCOCCNCCOCCOCC1 | 98.6
CN=C(Nc1cc(C)nn1-c1ccccc1)c1ccccc1 | 113
COCCCNC(=O)c1ccc(NS(C)(=O)=O)cc1 | 96.8
Cc1ccc(CNCC2CCCO2)o1 (centres undefined) | 96.8
COc1ccc2c(c1)c(C(=O)CNc1nc(C)cs1)c(C)n2C | 44.3
FC(F)Oc1ccc(-c2c[n+]3c(n2-c2ccccc2)CCCCC3)cc1 | 256
Cc1nn(Cc2ccc(F)cc2)c(C)c1NC(=O)c1cnn2cccnc12 | 109
CC1=C(C(N)=O)C(c2cccc(OCc3ccccc3)c2)n2nnnc2N1 (centres undefined) | 91.9
Cc1ccc(Cl)cc1N(Cc1ccc(C(=O)NCc2cccnc2)cc1)S(=O)(=O)c1ccccc1 | 98.3
CCCCCOc1ccc(NC(=O)CCCC(=O)O)cc1 | 81.9
C#CCn1cnc2c(cnn2-c2ccc(C)c(C)c2)c1=O | 106
COc1ccc(C(=O)CSc2nc3ncccc3[nH]2)cc1OC | 52.5
CCn1cc(C(=O)NCC2CCCO2)c2cc(OC)c(OC)cc2c1=O (centres undefined) | 103
Cc1cc(C)nc(SCC(=O)N2CCC(C(N)=O)CC2)n1 | 105
CCC(=O)N1CCc2cc(S(=O)(=O)NC(Cc3ccccc3)C(=O)Nc3nccs3)ccc21 (centres undefined) | -46.3

SMILES | binding response (% of control) [%]
O=c1[nH]c2cc3c(cc2cc1CN(Cc1ccc2c(c1)OCO2)Cc1nnnn1CC1CCCO1)OCO3 (centres undefined) | 90.7
Cc1ccc(/C=C2\CCCC3=C2NC(=S)NC3c2ccc(C)cc2)cc1 (centres undefined) | 203
C=CCn1c2ccccc2c2nnc(SCN3C(=O)c4ccccc4C3=O)nc21 | 77.7
CCCC(C)NC(=O)Cc1ccccc1[N+](=O)[O-] (centres undefined) | 110
O=C(CN1CCSCC1)N1CCc2[nH]c3ccc(Br)cc3c2C1 | 66.9
CCc1ccc(OCC(=O)Nc2cc(S(=O)(=O)CC)ccc2O)cc1 | 89.9
Cc1ccc(NC(CC(=O)c2ccccc2)c2ccc(F)cc2)cc1 (centres undefined) | 100
O=C1COc2ccc(C(=O)NCc3ccc4c(c3)OCO4)cc2N1 | 104
CC(NC(=O)C(=O)NN=C1CCCCCCCCCCC1)c1ccccc1 (centres undefined) | 101
COc1ccc(-c2nn[nH]n2)cc1OC | 116
O=C(CN1CCOCC1)Nc1ncc(Cc2ccccc2Cl)s1 | 108
Clc1ccc(-c2nn3c(C4COc5ccccc5O4)nnc3s2)cc1 (centres undefined) | 17.6
C/C(CC(=O)Nc1cccc(Cl)c1C)=N\NC(=O)C(=O)NCC(C)C | 105
COC(=O)CNC(=O)COC(=O)c1ccc(OC)c([N+](=O)[O-])c1 | 98.3
CCN1CCN(C(c2cccs2)C(C)NC(=O)c2c(F)cccc2F)CC1 (centres undefined) | 114
BrC(/C=C\c1ccccc1)=N/Nc1nc(N2CCOCC2)nc(N2CCOCC2)n1 | 98.4
O=C(c1ccccc1NS(=O)(=O)c1ccc(Br)s1)N1CCCC1 | 102
Cc1cc(C)c(C#N)c(SCC(=O)N2CCCCC2)n1 | 91.6
COC(/C=C/Nc1ccc(C)cc1)=C(C#N)C#N | 71.7
COc1ccccc1/C=C/C(=O)OCC(=O)c1c(N)n(C)c(=O)n(C)c1=O | 109
CCN(CC(=O)Nc1ccccc1OC)C(=O)C1CC2C=CC1C2 (centres undefined) | 180
CCN(CC)C(=O)c1sc(NC(=O)c2cccnc2)c(C(=O)OC)c1C | 128

SMILES | binding response (% of control) [%]
CN1C(=O)C2(N=c3ccccc3=N2)c2ccccc21 | 103
CS(=O)(=O)N1CCN(C(=O)c2cc(-c3cccs3)nc3ccccc23)CC1 | 103
O=C(O)c1cc(-c2ccccn2)n[nH]1 | 106
Cc1cc(C)cc(-n2c(C)c3c(C)nnc(C)c3c2C)c1 | 121
OC1C2(Cc3ccccc3)CN3CCN(C2)CC1(Cc1ccccc1)C3 (centres undefined) | 71.2
COc1cc(S(=O)(=O)NCCc2ccc3c(c2)OCO3)ccc1-n1cnnn1 | 25.7
COC(=O)c1ccccc1OC(=O)c1ccc(Br)o1 | 102
CC(C)CNC(=O)COC(=O)c1ccc(Cl)c(S(N)(=O)=O)c1 | 107
O=C(Nc1ccccc1N1CCOCC1)c1cccc([N+](=O)[O-])c1 | 123
O=C(Nc1cccc(-c2cnc3ccccc3n2)c1)c1ccco1 | 147
COc1ccccc1N(C(C)=O)C1SC(=O)N(c2ccccc2)C1=O (centres undefined) | 70.1
CCOC(=O)N1CCN(C(=O)CCNS(=O)(=O)c2cc(Br)cnc2N)CC1 | 93.9
Cc1ccc(S(=O)(=O)N(Cc2ccccc2)Cc2ccco2)cc1 | 92.7
COc1cc(/C=N/NC(=O)Cc2ccccc2)ccc1Oc1ccc([N+](=O)[O-])cc1[N+](=O)[O-] | 107
CCOCCCNC(=O)C(c1ccccc1)N(Cc1cccs1)C(=O)CNC(=O)c1ccccc1 (centres undefined) | 222
O=C1CC2(CON=C2c2ccc(F)cc2)C(=O)N1c1ccc(F)cc1 (centres undefined) | 72.5
CCOC(=O)C(=O)Nc1ccccc1C(=O)Nc1ccc(OC)cc1 | 101
CCC(C)[C@H](NC(=O)N1CCCC1)C(=O)OC (some centres undefined) | 117
COc1ccc(C)cc1S(=O)(=O)N(CC(=O)O)c1ccc(F)cc1 | 102
CCOC(=O)C1=C(c2ccccc2)OC(N)=C(C#N)C1C(C)C (centres undefined) | 109
